Activity calls are given as the source filed them. How the calls were made is not given here.
Tests used:
[1] = enhancers of glutamate uptake in motor neurons, MN-1 cell line (AID 1612); conditions: MN-1 motor neuron cells, stronger effect = higher value;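 further: tested at 1 µM final; 0% = mean of DMSO vehicle wells on each plate; positive means more glutamate uptake than control and negative means less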
[2] = reducers of polyQ inclusions in PC12 cells, cell-based, NGF-treated PC12, GFPQ80 (AID 1614); conditions: PC12 NGF-treated GFP-polyQ80 inclusion reduction;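 further: lower means fewer inclusions and 0 means no inclusions at all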
[3] = suppressors of polyglutamine aggregation in yeast, 75Q-TubH (AID 1616); conditions: S. cerevisiae 75Q-TubH polyglutamine aggregation suppression; stronger effect = higher value
[4] = hESC survival regulators, cell-based (AID 493140); conditions: human embryonic stem cell survival screen; stronger effect = higher value;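 further: cells exposed to compounds for four days before counting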

SMILES	glutamate uptake change [1] [%]	inclusion score [2]	aggregation suppression score [3]	survival [4]
CCC(Cc1c(I)cc(I)c(N)c1I)C(=O)O (stereo unspecified)	7.36	2	0.027	8.83 (inactive)
CCCCOC(=O)c1ccc(N)cc1	19.2	2	0.439	0.75 (inactive)
CC(C)NCC(O)c1ccc2ccccc2c1 (stereo unspecified)	6.56	2	0.983	5.67 (inactive)
COc1ccc2c(c1)c(CC(=O)OCC(=O)O)c(C)n2C(=O)c1ccc(Cl)cc1	-11	2	0.866	19.2 (inactive)
CO[C@]12C[C@@H](COC(=O)c3cncc(Br)c3)CN(C)[C@@H]1Cc1cn(C)c3cccc2c13	6.29	2	1.56	7.92 (inactive)
Cc1cc2cc3c(C)cc(=O)oc3c(C)c2o1	-15.5	2	0.635	6 (inactive)
NS(=O)(=O)c1cc2c(cc1Cl)NC(C(Cl)Cl)NS2(=O)=O (stereo unspecified)	-0.6	2	1.17	3.33 (inactive)
Nc1ccc(S(=O)(=O)Nc2cnc3ccccc3n2)cc1	6.13	2	1.52	3.75 (inactive)
CCCCOc1ccc(CC(=O)NO)cc1	0.25	2	1.14	12.2 (inactive)
CC(C)(Oc1ccc(CCNC(=O)c2ccc(Cl)cc2)cc1)C(=O)O	8.93	2	1.44	15.2 (inactive)
CC1(C)OC(=O)NC1=O	12.7	2	1.01	9.33 (inactive)
Nc1ccc(S(=O)(=O)Nc2nccs2)cc1	13.7	2	1.31	23.3 (inactive)
CC1CCc2cc(F)cc3c(=O)c(C(=O)O)cn1c23 (stereo unspecified)	3.94	2	0.905	26.8 (inactive)
CCOC(=O)c1ccc(N)cc1	13.1	1.5	1.18	3.58 (inactive)
Nc1ccc(C(=O)NCC(=O)O)cc1	-9.5	2	1.33	1.83 (inactive)
CCN(CC)CCNC(=O)COc1ccc(OC)cc1	0.53	2	1.23	49.8 (inactive)
O=C(Cn1ccnc1[N+](=O)[O-])NCCO	16.4	2	0.925	5.17 (inactive)

SMILES	glutamate uptake change [1] [%]	inclusion score [2]	aggregation suppression score [3]	survival [4]
CC(C(=O)O)c1ccc(C(=O)c2cccs2)cc1 (stereo unspecified)	15.6	2	0.589	6.67 (inactive)
OC(CCN1CCCCC1)(c1ccccc1)c1ccccc1	-4.45	2	1.43	3.42 (inactive)
CC(=O)N(O)CCCCCNC(=O)CCC(=O)N(O)CCCCCNC(=O)CCC(=O)N(O)CCCCCN	-8.52	2	1.05	4 (inactive)
CO[C@@]1(NC(=O)C(C(=O)O)c2ccc(O)cc2)C(=O)N2C(C(=O)O)=C(CSc3nnnn3C)CO[C@@H]21 (stereo partly specified)	0.13	1	1.14	6.42 (inactive)
CCn1cc(C(=O)O)c(=O)c2cnc(N3CCCC3)nc21	-9.95	2	1.27	4.5 (inactive)
CC(=O)Nc1ccc(O)cc1	-4.6	2	1.73	5.25 (inactive)
CC(C)(Oc1ccc(Cl)cc1)C(=O)O	12.1	2	1.01	4.75 (inactive)
Cc1onc(-c2ccccc2Cl)c1C(=O)N[C@@H]1C(=O)N2[C@@H]1SC(C)(C)[C@@H]2C(=O)O	-4.39	2	1.08	24.6 (inactive)
Nc1ccc(S(=O)(=O)Nc2ccccn2)cc1	-8.49	2	1.05	9.08 (inactive)
O=C(O)CCC(=O)Nc1ccc(S(=O)(=O)Nc2nccs2)cc1	14.7	2	1.1	6.17 (inactive)
Cn1c(=O)c2c(ncn2CC(O)CO)n(C)c1=O (stereo unspecified)	0	1	1.31	34 (inactive)
CCCCOc1ccc(OCCCN2CCOCC2)cc1	6.69	2	1.24	2 (inactive)
CC1(C)S[C@@H]2[C@H](NC(=O)[C@H](N)c3ccccc3)C(=O)N2[C@H]1C(=O)O	-16.2	2	1.58	14.2 (inactive)
Cc1ccsc1/C=C/C1=NCCCN1C	1.68	2	1.28	20.3 (inactive)
CN(C)CCOC(=O)C(c1ccccc1)C1(O)CCCC1 (stereo unspecified)	-0.32	2	1.32	12.5 (inactive)
Cc1c(NC(=O)c2cccnc2)c(=O)n(-c2ccccc2)n1C	-15.2	2	1.3	16.6 (inactive)
COc1cnc(NS(=O)(=O)c2ccc(N)cc2)nc1	-0.58	2	1.45	4.42 (inactive)
